These results are taken from PubChem BioAssay (NCI).

A short description of assay [1]: NCI Yeast Anticancer Drug Screen. Data for the rad50 strain (AID 155).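 Also: 0% = growth of vehicle-only cultures of the same strain.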 The conditions noted are these: S. cerevisiae rad50 strain growth inhibition; at 50.0 µM; hits give high values. A digest of the protocol: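 Compounds were tested on a yeast strain with an engineered DNA damage repair alteration; the reported value is growth inhibition normalised to vehicle treatment.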

Assay [2] can be described thus: NCI Yeast Anticancer Drug Screen. Data for the mec2-1 strain (AID 157). The conditions noted are these: S. cerevisiae mec2-1 strain, at 50.0 µM, hits give high values. In outline: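 Test agents were screened against the mec2-1 yeast strain, with defined DNA repair or cell cycle alteration. Growth was scored as inhibition against vehicle-only controls.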
A short description of assay [3]: NCI Yeast Anticancer Drug Screen. Data for the sgs1 mgt1 strain (AID 161).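 Also: 0% = growth of cultures given vehicle only.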 The conditions noted are these: S. cerevisiae sgs1 mgt1 strain, at 50.0 µM, hits give high values. A digest of the protocol: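 Read-out: growth inhibition vs vehicle controls. Cells: mutant yeast strain deficient in DNA damage repair.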
Assay [4] is described as follows: NCI Yeast Anticancer Drug Screen. Data for the cln2 rad14 strain (AID 165).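 Also: 0% = growth equal to vehicle treated cultures.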 The note with it: S. cerevisiae cln2 rad14 strain, at 50.0 µM, hits give high values. In outline:
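Growth of compound-exposed yeast (cln2 rad14 genotype) measured and expressed as inhibition relative to vehicle.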

A short description of assay [5]: NCI Yeast Anticancer Drug Screen. Data for the bub3 strain (AID 167). The note with it: S. cerevisiae bub3 mutant strain, at 50.0 µM, hits give high values. A digest of the protocol: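 Growth of a checkpoint-deficient yeast mutant is measured after compound exposure. Values represent inhibition relative to vehicle.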
Assay [6] can be described thus: NCI Yeast Anticancer Drug Screen. Data for the mlh1 rad18 strain (AID 175). The note with it: S. cerevisiae mlh1 rad18 strain growth inhibition; at 50.0 µM; hits give high values. In outline: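 In this whole-cell yeast screen, a strain with altered DNA damage repair is challenged with compound, and its growth is measured against matched vehicle-treated controls.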

About 79,000 compounds went through this panel and 15% of them were active in at least one assay; those are over-represented in the sample as a whole. Unmarked numbers belong to inactive results. Active and inactive are the calls of the source. Rule as the data show it: active = growth inhibition above about 70%; inactive = the rest.

Consider `O=C1C(OC(=O)c2ccccc2)=C(OC(=O)c2ccccc2)C(=O)C(OC(=O)c2ccccc2)=C1OC(=O)c1ccccc1`, for which the growth inhibition in assay [1] was -7.15%; in assay [2], -1.25%; in assay [3], 13.8%; in assay [4], -22.8%; in assay [5], 2.85%; in assay [6], 2.75%.
Take `O=[N+]([O-])c1ccc2nc(NCCCO)c3ccccc3c2c1`: the growth inhibition in assay [1] was 8.2%; in assay [2], 11.3%; in assay [3], 3.85%; in assay [4], -0.9%; in assay [5], 12.1%; in assay [6] it was 12.1%.
Turning to `O=C(Nc1ccc(Cl)cc1)c1cccnc1`, the growth inhibition in assay [1] was 10.1%; in assay [2] it was -10.7%; in assay [3], 32.8%; in assay [4], -8.5%; in assay [5], 34.4%; in assay [6] it was 15.6%.
Turning to `C/C(=N/NC(=S)N1CCCCC1)c1ccccc1O`, the growth inhibition is -17.4% in assay [1]; -41.7% in assay [2]; 1.55% in assay [3]; 4.4% in assay [4]; -10.6% in assay [5]; -5.75% in assay [6].
As to `CCOC(=O)C(Cc1ccc(OCc2ccccc2)c(OCc2ccccc2)c1)(NC=O)C(=O)OCC`, the growth inhibition in assay [1] is 36.6%; in assay [2], -1.6%; in assay [3], 19.8%; in assay [4], -14.8%; in assay [5] it was -9.9%; in assay [6], 9%.
As to `CCCCNS(=O)(=O)CCCC`, the growth inhibition was 22.2% in assay [1]; 2.4% in assay [2]; -6.35% in assay [3]; -29.6% in assay [4]; 6.15% in assay [5]; -9.8% in assay [6].
For the compound `CC(Nc1ccc(Cl)c(Cl)c1)C1CCOC1=O` (stereo unspecified), the growth inhibition in assay [1] was 85.5% (active); in assay [2], 97% (active); in assay [3] it was 94.8% (active); in assay [4], 80% (active); in assay [5] it was 94.8% (active); in assay [6] it was 95.5% (active).
With `Cn1c(O)c(C=Nc2ccccc2Cl)c(=O)n(C)c1=O`, the growth inhibition in assay [1] is -11.1%; in assay [2], -4.65%; in assay [3], -9.7%; in assay [4], -38.6%; in assay [5], 0.55%; in assay [6] it was -28.4%.
As to `O=C(O)CCCCCN1C(=O)c2cccc([N+](=O)[O-])c2C1=O`, the growth inhibition is 17.6% in assay [1]; 10% in assay [2]; 22.5% in assay [3]; 19.2% in assay [4]; 12.3% in assay [5]; 12.7% in assay [6].
In the case of `COc1cc(N)ccc1C(=O)NC(CCC(=O)O)C(=O)O` (stereo unspecified), the growth inhibition in assay [1] was -14.5%; in assay [2] it was -11.2%; in assay [3] it was 24.9%; in assay [4], -33.7%; in assay [5], 17.9%; in assay [6], -19.7%.
Turning to `CC(C)NC(N)=O`, the growth inhibition in assay [1] was 29.8%; in assay [2], 16%; in assay [3], 26.4%; in assay [4] it was 19.1%; in assay [5], 2.35%; in assay [6], 16.4%.
As to `CC(C)(C)CC(C)(C)c1ccc(OCCOc2ccc(S(=O)(=O)O)cc2[N+](=O)[O-])cc1`, the growth inhibition in assay [1] was 68.8%; in assay [2], 30.9%; in assay [3], 71.7% (active); in assay [4], 1.65%; in assay [5], -8.85%; in assay [6], 37.2%.
On to `CC(=O)/C(=C/N1CCNC1=S)C(=O)Nc1ccc([N+](=O)[O-])cc1`, for which the growth inhibition in assay [1] is -0.1%; in assay [2], -4.5%; in assay [3] it was -28.1%; in assay [4] it was -33%; in assay [5] it was -12.9%; in assay [6], 5.6%.
Regarding `COc1ccc(/C(Br)=C2\OC(=O)c3ccccc32)cc1`, the growth inhibition in assay [1] was -7.95%; in assay [2], -19.9%; in assay [3], -13.4%; in assay [4] it was -35.1%; in assay [5], 18.4%; in assay [6], -6.9%.
Consider `Nc1ccc(S(=O)(=O)O)cc1[N+](=O)[O-]`, for which the growth inhibition was 4.4% in assay [1]; 3.8% in assay [2]; -3.75% in assay [3]; 1% in assay [4]; 5.8% in assay [5]; 12.6% in assay [6].
In the case of `CCOc1ccc(N=Cc2cc(Br)ccc2O)cc1`, the growth inhibition in assay [1] was 2.55%; in assay [2] it was 0.6%; in assay [3], 1.5%; in assay [4] it was -0.5%; in assay [5], 1.15%; in assay [6], -13.4%.
Take `COc1ccc(C)c(CN(C)C)c1`: the growth inhibition in assay [1] is 7.85%; in assay [2], -7.7%; in assay [3], 8.35%; in assay [4], 5.25%; in assay [5], -1.2%; in assay [6], 23.6%.
Take `O=P(Nc1ccc(Cl)c(Cl)c1)(N1CCCCC1)N1CCCCC1`: the growth inhibition is 3.5% in assay [1]; -47.8% in assay [2]; -12.4% in assay [3]; -12.8% in assay [4]; 2.45% in assay [5]; 14.7% in assay [6].
`O=C(/C=C/c1ccccc1)Nc1ccc([N+](=O)[O-])cc1Cl`: the growth inhibition in assay [1] is 4.75%; in assay [2], 10.7%; in assay [3], 12%; in assay [4] it was -1.95%; in assay [5], 26.2%; in assay [6], 18.5%.
With `CCN(CC)CCN1C(=O)c2cccc3cc(N)cc(c23)C1=O`, the growth inhibition in assay [1] is -1.9%; in assay [2] it was -27.3%; in assay [3] it was -7.4%; in assay [4], -3.75%; in assay [5], -9.6%; in assay [6], 2.2%.
Consider `CCOC(CCl)(NC(C)=O)C(=O)OC` (stereo unspecified), for which the growth inhibition is -0.5% in assay [1]; -9.7% in assay [2]; -9.55% in assay [3]; -8.75% in assay [4]; 4.3% in assay [5]; -8.1% in assay [6].
